Screening data from PubChem BioAssay.
This is one part of a sample in which hits are shown more often than they occur.
Eya2 phos inh – blocks the phosphatase activity of human Eya2; O00167; recombinant Eya2, OMFP fluorescence dephosphorylation (OMFP is methylfluorescein phosphate); Potency, µM (titrated, usually from 76.9 µM), without a hit: at the top dose activity, negative = inhibition, actives largely listed as inhibitors; 0.006% of 330,000 active; further: on the % scale 0 is the no-effect control and ±100 the full control effect
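Eya2 protein (added as 0.2 uM solution) was preincubated with compound for 10 min at ambient temperature in 50 mM HEPES pH 7.5, 50 mM NaCl, 5 uM MgCl2, 0.05% BSA, 1 mM DTT. OMFP (added at 50 uM) then reacted 10 min; fluorescence read at 485/525 nm.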
GALK inhibitor – galactokinase (human) inhibition | 0.007% of 270,000 active | Purified GALK, Kinase-Glo residual ATP luminescence | P51570 | Potency, µM (highest dose often 57.5 µM), without a hit: at the highest dose activity change, negative = inhibition, hits mostly inhibitors; further: on the % scale 0 is the no-effect control and ±100 the full control effect
Target sequence (P51570 whole entry, looked up): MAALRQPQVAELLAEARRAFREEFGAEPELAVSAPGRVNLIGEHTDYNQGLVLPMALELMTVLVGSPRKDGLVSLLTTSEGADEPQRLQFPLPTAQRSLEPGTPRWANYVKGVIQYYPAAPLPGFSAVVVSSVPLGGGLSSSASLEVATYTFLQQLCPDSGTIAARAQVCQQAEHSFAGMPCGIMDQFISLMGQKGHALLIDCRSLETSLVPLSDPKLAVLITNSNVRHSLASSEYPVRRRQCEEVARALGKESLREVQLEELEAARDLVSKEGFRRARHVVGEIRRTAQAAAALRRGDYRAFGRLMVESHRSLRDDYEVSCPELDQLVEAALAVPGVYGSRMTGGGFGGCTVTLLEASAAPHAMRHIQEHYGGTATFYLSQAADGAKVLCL
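Compounds were pin-transferred into ATP buffer (35 uM final), then GALK plus galactose (5 nM, 100 uM final) was added. After 1 h at room temperature, Kinase-Glo Plus was added and luminescence read after 10 min.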
ClpP mod – qHTS Assay for Activators of ClpP | ATP-dependent Clp protease proteolytic subunit (Bacillus subtilis (strain 168)), P80244 | purified B. subtilis ClpP, FRET peptide cleavage, 20 min | Potency, µM (doses to about 57.5 µM), inactives show at the top dose activity change, negative = active | 1.9% of 340,000 active; active means well fitted falling curve with a large enough effect; inconclusive means small, poorly fitted or top-dose-only effect; inactive means no such curve, though single readings can be large or run the other way; further: the source files actives as falling curves though it sought activators and does not explain the sign; nearly all actives have a fitted effect of over 65% in size
Target sequence (P80244 whole entry, looked up): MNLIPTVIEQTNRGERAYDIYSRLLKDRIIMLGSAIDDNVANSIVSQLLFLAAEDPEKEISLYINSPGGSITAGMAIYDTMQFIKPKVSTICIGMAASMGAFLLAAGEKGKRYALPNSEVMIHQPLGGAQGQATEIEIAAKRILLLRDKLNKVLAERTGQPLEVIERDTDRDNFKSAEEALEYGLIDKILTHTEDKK
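ClpP 10 microg/mL final, pH 8 Tris/KCl buffer with BSA, glycerol, Tween-20; compound pinned in; FRET-FV substrate; RT 20 min; Ex320/Em430; ΔFRET vs ADEP 5.8 microM, DMSO, no enzyme.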
USP2a block – inhibitors of human ubiquitin-specific protease USP2a; O75604; USP2 core, Ub-CHOP2 coupled fluorogenic reporter, 485/531; Potency, µM (titrated, usually from 38.3 µM), inactives show at the top dose activity change, negative = inhibition, hits mostly inhibitors; 0.01% of 330,000 active; AID 463254;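 further: plate controls were DMSO wells for no effect and full inhibition by NEM control for full effect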
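USP2 core (10nM final) preincubated 30min RT with compound in 20mM Tris-HCl pH 8.0, 2mM CaCl2, 2mM beta-mercaptoethanol, 0.05% CHAPS; 25nM Ub-CHOP2 plus 25nM reporter substrate added, fluorescence (Ex485/Em531) read after 60min.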
An asterisk follows results filed as active; ? = inconclusive; / = no result shown; ! = a repeat was not active; [ ] = remark or other dose. Unless noted, the call rests on the fitted dose curve; in most records, active means well fitted inhibition curve with a large enough effect; inconclusive means small, poorly fitted or top-dose-only effect, or effect the other way; inactive means flat fitted curve, though single readings scatter. Potency means the concentration at half of the fitted maximal effect.

SMILES	Eya2 phos inh	GALK inhibitor	ClpP mod	USP2a block
CC(=O)Nc1ccc(NCC(O)COc2ccccc2)cc1 (stereo not given)	13.8%	-3.1%	-2.3%	-0.8%
CCOC(=O)c1ccccc1NC(=O)Cn1c(=O)n(Cc2ccc(C(=O)NCc3ccc4c(c3)OCO4)cc2)c(=O)c2ccccc21	/	/	3.8%	/
O=C(NCCc1ccccc1)C1CCN(Cc2cccc3ccccc23)CC1	-4.7%	-0.9%	15.8µM*	0.4%
Cc1ccccc1N1C(=O)C2C3CCC(O3)C2C1=O (stereo not given)	-8.2%	-4.3%	-0.8%	-2.6%
C=CCN1C(=O)C(CC(=O)Nc2ccc(OCC)cc2)N(Cc2ccccn2)C1=S (stereo not given)	0.1%	-1.0%	/	-1.0%
COC1=C/C(=C/c2c(N)n3nc(-c4ccc(C)cc4)sc3nc2=O)C=CC1=O	5.9%	-7.3%	/	16.5%
Cc1ccc2[nH]c(=O)c(CN(CCO)C(=O)NCc3ccccc3)cc2c1	-1.3%	-2.6%	-21.2%	-1.6%
CCOC(=O)c1ccc2nc(NC(C)=O)sc2c1	14.9%	1.8%	/	-4.4%
Cc1nc2c(C(=O)NCc3ccco3)cnn2c(C)c1Cc1ccc(F)cc1Cl	0.7%	3.0%	31.6µM*	1.5%
COc1ccc(-c2cc(C(=O)OCC(=O)c3cccc([N+](=O)[O-])c3)c3cc(C)ccc3n2)cc1	6.3%	-0.3%	/	2.4%
O=C(NC(=S)Nc1ccccc1)C1CCCCC1	18.7%	-2.9%	-0.1%	1.9%
Cc1cccc(Cc2c(C)nc3c(C(=O)N4CCN(Cc5ccc6c(c5)OCO6)CC4)cnn3c2C)c1	-15.0%	-3.3%	22.4µM*	1.9%
C/C(=N/NC(=O)CNC(=O)/C=C/c1ccco1)c1ccc(Cl)cc1	4.8%	-2.4%	28.2µM*	-1.5%
COc1cccc2c1Oc1ncccc1N(c1ccc(C(=O)NCc3ccccc3Cl)s1)C2	/	/	14.1µM*	/
COCCN1CCN(c2cc(-c3ccccc3)nc3cc(-c4cccc(F)c4)nn23)CC1	-7.9%	-3.1%	25.1µM*	1.2%
CCCc1c(C)c2ccc(OCC(C)=O)cc2oc1=O	18.9%[15.4 µM]	1.5%	3.16µM*	-0.7%
CC(C)OC(=O)CC1C(=O)NCCN1C(=S)NC(=O)CCc1ccccc1 (stereo not given)	-13.8%	-0.8%	-2.4%	-0.8%
Cc1c(CCC(C)C)c(=O)n2c([nH]c3ccccc32)c1C#N	14.8%	-1.0%	3.16µM*	4.1%
CCc1ccc(-n2nc(CO)c(C(=O)NCc3cccs3)n2)cc1	/	/	-19.2%	/
CC1(C)Cc2c(C#N)c(N3CCOCC3)nc(-c3ccccc3)c2CO1	-9.7%	-5.1%	35.5µM*	4.3%
Cc1ccc(S(=O)(=O)N2CCN(c3nc(C)c4c(c3C#N)CC(C)(C)OC4)CC2)cc1	8.1%	1.9%	28.2µM*	0.8%
O=C(Cc1ccc(S(=O)(=O)N2CCOCC2)s1)Nc1ccccc1N1CCOCC1	-9.6%	-2.4%	14.1µM*	-1.8%
COC(=O)c1sc2ccccc2c1-n1cccc1C(=O)C(=O)Nc1ccc(Cl)cc1	-3.3%	-3.3%	14.1µM*	-0.6%
CSc1nc(-c2ccco2)cc(C(F)(F)F)c1C#N	-3.4%	0.7%	-7.4%	4.5%
O=C(Cn1ccc(C(F)(F)F)n1)NNC(=O)c1ccco1	8.1%	/	0.3%	0.8%
SMILES	Eya2 phos inh	GALK inhibitor	ClpP mod	USP2a block
CCC(C)NC(=O)CSC1=Nc2ccccc2C2=NC(CC(=O)NCc3ccc(F)cc3)C(=O)N12 (stereo not given)	3.2%	0.1%	31.6µM*	-0.3%
CCc1ccccc1NC(=O)CCC(=O)OCC(=O)c1ccc(-c2ccccc2)cc1	-0.4%	0.5%	1.5%	1.4%
CCOc1ccc2oc(-c3ccccc3)c(C(=O)O)c2c1	9.0%	-0.5%	-4.7%	2.6%
Cc1cc(O)cc(O)c1C(=O)Cc1cscn1	-0.3%	4.0%	28.2µM*	3.7%
CN1C(=S)SC(N(O)C(=O)Nc2cccc3ccccc23)C1(C)C (stereo not given)	4.3%	-1.9%	31.6µM*	1.0%
COc1ccc(C(CCN2CCN(c3ccccc3)CC2)c2c(O)cc(OC)cc2OC)cc1 (stereo not given)	7.2%	5.4%	0.6%	-0.1%
CCOC(=O)c1[nH]c2ccc(F)cc2c1NC(=O)C(C)N1CCc2cc(OC)c(OC)cc2C1 (stereo not given)	1.0%	-4.3%	20µM*	-0.7%
COc1cccc(-c2cc3c(-n4cccc4)ncnc3o2)c1	10.2%	-2.6%	14.1µM*	-1.5%
COc1cc(-c2nnn(CC(=O)N3CCOCC3)n2)cc(OC)c1OC	-9.7%	2.0%	1.1%	1.8%
CC1(C)C(=O)OC(c2cccn2-c2ccc([N+](=O)[O-])cc2)C2(CCCCC2)C1=O (stereo not given)	-2.8%	-0.8%	1.2%	3.0%
c1ccc(SC23CC4CC(CC(C4)C2)C3)nc1	/	/	-2.8%	/
CCN(CC)C(=O)CSC1=Nc2ccccc2C2=NC(c3ccccc3)C(=O)N12 (stereo not given)	5.3%	-1.8%	15.8µM*	2.2%
O=C1c2ccccc2NC(c2ccc(O)cc2)N1Cc1ccco1 (stereo not given)	-26.8%	-4.0%	31.6µM*!	0.9%
Cc1ccc(Cn2cccc(NC(=O)NCc3ccccc3)c2=O)cc1	10.6%	-0.6%	31.6µM*	-0.4%
Cc1ccc(-n2ncc3c(NCc4ccccc4)ncnc32)cc1	-6.6%	5.9%	-28.1%	1.8%
CCCCCC(=O)N1CCN(CCN=CC2=C(O)CC(c3cccs3)CC2=O)CC1 (stereo not given)	9.1%	0.0%	31.6µM*!	-0.6%
COc1ccc(OC)c(S(=O)(=O)Nc2ccccc2O)c1	/	/	-0.6%	/
COC(=O)c1ccc(CSC2=NC[C@@H]3[C@@H]4C(=O)N(Cc5ccccc5)C(=O)[C@@H]4[C@](Cc4ccccc4)(C(=O)OC)N23)cc1	2.4%	/	-1.6%	-1.2%
CCOC(=O)c1sc(C)c2c1NC1(CCCCC1)NC2=O	5.8%	-0.7%	31.6µM*	2.8%
CC(=O)Oc1cc2c(c3ccccc13)CCC2=O	/	/	0.7%	/
CCCc1nc2sc(C(=O)OCC)c(N)c2c2c1COC(C)(C)C2	7.3%	1.4%	259.0%	5.7%
CC(NC(=O)c1ccccc1NS(C)(=O)=O)c1ccccc1 (stereo not given)	-14.4%	-2.0%	15.8µM*	0.4%
Cc1ccc(-c2cc(C(=O)NCCc3ccccn3)c3ccccc3n2)c(C)c1	-5.1%	2.4%	28.2µM*	3.0%
CC(CCc1ccccn1)C(=O)C(C)CCc1ccccn1 (stereo not given)	/	/	0.0%	/
c1ccc2c(c1)[nH]c1c(NCC3CCCO3)ncnc12 (stereo not given)	-14.9%	2.7%	28.2µM*	-0.8%
CCC1CCCN1Cn1cnc2c([nH]c3ccc(C)cc32)c1=O (stereo not given)	-4.6%	/	28.2µM*	2.8%
Cc1ccccc1CNC(=O)c1cccc(NC(=O)N2CCSc3ncccc32)c1	/	/	31.6µM*	/
Cc1cc(C)cc(Nc2nc(-c3ccc(S(=O)(=O)N4CCCC4)cc3)cs2)c1	-8.4%	0.2%	3.7%	2.0%
N/C(=N/OCc1cccc([N+](=O)[O-])c1)c1nonc1N	-2.6%	/	11.2µM*	2.4%
